Results on nine sequences are retold here after article PMC7862700, “An all-to-all approach to the identification of sequence-specific readers for epigenetic DNA modifications on cytosine”.

Assay in all cases: DAPPL (digital affinity profiling via proximity ligation, sequencing); 10 mM Tris-HCl pH 7.5, 50 mM NaCl, 1 mM DTT, 4% glycerol, room temperature, 30 min; GST-TFs on glutathione beads, 16-mer random dsDNA library, 0.1% formaldehyde crosslink after washing; high values mean tight binding
What all share (conditions): protein: recombinant; tags: N-terminal GST; dsDNA, one strand shown

One test deals with T1, ERF (Homo sapiens, UniProt P50548 1-548).
T1 sequence: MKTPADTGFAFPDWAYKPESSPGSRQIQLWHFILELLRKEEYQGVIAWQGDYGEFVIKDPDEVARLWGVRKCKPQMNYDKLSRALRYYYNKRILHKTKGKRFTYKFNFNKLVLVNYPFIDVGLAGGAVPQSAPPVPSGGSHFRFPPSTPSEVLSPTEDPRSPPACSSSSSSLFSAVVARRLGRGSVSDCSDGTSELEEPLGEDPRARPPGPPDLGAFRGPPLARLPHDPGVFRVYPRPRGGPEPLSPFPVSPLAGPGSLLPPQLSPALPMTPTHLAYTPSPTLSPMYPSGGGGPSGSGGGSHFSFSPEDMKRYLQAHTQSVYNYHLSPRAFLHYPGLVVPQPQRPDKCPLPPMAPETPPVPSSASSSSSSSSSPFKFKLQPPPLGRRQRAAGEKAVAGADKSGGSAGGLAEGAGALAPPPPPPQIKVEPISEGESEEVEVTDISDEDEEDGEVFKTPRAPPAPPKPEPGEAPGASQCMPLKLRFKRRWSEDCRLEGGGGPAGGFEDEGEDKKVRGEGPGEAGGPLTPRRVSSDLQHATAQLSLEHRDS
A digest of the protocol:
(§1)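 Sequencing on an Illumina NextSeq500 followed washing, crosslinking with 0.1% formaldehyde, proximity ligation (BsaI/T4 ligase, 1 h, 37 °C) and PCR amplification of pools that had been incubated for 30 min at room temperature with 200 nmole of a random double-stranded 16-mer DNA library in Tris/NaCl/DTT/glycerol buffer. Each pool held DNA-barcoded human transcription factors, expressed in yeast as GST fusions and captured on glutathione beads, plus a tag-only sample. Binding signal is a hexamer's read frequency for a factor divided by its frequency in the tag-only sample.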

For the next test, the target named is T2, ETV3L (Homo sapiens, UniProt Q6ZN32 1-361).
T2 sequence: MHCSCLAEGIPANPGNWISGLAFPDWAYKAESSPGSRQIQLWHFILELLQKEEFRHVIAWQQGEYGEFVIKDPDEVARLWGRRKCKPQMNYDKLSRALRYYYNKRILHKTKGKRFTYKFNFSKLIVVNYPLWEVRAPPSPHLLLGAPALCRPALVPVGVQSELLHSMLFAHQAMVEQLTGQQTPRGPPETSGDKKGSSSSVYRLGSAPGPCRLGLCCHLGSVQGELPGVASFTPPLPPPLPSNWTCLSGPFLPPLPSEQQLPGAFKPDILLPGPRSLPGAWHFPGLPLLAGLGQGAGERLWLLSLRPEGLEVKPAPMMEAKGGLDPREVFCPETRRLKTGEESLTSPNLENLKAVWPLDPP
In outline:
as §1

The next test deals with T3, ETS2 (Homo sapiens, UniProt P15036 1-469).
T3 sequence: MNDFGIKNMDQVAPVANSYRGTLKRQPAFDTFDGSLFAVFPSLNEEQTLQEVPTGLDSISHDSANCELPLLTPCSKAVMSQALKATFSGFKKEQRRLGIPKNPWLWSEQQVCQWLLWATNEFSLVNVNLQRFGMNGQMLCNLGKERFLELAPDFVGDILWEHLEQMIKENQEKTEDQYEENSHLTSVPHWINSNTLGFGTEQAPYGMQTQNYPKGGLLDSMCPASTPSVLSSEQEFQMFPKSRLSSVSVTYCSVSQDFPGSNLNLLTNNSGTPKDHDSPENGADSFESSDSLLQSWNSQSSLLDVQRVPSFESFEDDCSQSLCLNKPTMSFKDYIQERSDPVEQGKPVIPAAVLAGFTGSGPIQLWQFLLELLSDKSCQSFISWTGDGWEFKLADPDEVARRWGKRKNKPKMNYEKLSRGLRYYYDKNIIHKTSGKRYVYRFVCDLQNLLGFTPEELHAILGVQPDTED
A digest of the protocol:
as §1

A further test concerns the target T4, SPDEF (Homo sapiens, UniProt O95238 1-335).
T4 sequence: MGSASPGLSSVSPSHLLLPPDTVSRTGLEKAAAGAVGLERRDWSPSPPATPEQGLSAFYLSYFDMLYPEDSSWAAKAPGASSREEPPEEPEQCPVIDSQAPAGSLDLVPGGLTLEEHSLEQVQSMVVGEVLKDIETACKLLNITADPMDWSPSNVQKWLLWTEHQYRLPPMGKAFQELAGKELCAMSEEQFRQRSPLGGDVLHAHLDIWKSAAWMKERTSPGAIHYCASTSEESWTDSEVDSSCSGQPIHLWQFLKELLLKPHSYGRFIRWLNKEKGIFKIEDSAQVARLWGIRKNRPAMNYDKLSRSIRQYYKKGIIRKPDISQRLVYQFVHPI
In outline: as §1

In a further test the target is T5, ETV7 (Homo sapiens, UniProt Q9Y603 1-341).
T5 sequence: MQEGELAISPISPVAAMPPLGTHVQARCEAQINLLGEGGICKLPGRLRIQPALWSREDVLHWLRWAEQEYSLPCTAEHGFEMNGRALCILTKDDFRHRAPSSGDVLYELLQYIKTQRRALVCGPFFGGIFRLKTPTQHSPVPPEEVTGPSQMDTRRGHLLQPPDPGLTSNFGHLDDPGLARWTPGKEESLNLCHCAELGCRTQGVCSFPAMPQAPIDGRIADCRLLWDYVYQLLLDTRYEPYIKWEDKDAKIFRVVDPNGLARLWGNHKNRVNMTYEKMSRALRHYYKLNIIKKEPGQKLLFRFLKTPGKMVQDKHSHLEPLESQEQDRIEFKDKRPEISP
In outline:
as §1

A further test addresses T6, ELF5 (Homo sapiens, UniProt Q9UKW6-2 1-255).
T6 sequence: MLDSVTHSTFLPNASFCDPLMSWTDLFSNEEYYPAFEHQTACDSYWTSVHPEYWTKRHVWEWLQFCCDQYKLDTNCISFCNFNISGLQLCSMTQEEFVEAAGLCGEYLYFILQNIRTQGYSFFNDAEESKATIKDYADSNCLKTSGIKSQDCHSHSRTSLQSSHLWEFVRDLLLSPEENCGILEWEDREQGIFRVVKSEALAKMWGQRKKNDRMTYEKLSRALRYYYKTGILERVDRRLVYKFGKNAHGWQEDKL
A digest of the protocol:
as §1

The next test deals with T7, ETV3 (Homo sapiens, UniProt P41162-2 1-143).
T7 sequence: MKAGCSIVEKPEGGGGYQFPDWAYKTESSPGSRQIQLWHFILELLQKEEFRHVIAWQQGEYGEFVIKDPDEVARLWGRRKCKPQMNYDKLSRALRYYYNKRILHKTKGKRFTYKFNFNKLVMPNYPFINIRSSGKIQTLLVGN
In outline: as §1

For the next test, the target named is ETV6 (Homo sapiens, UniProt P41212 1-452). In outline:
as §1

ETV6, sequence (P41212 whole entry): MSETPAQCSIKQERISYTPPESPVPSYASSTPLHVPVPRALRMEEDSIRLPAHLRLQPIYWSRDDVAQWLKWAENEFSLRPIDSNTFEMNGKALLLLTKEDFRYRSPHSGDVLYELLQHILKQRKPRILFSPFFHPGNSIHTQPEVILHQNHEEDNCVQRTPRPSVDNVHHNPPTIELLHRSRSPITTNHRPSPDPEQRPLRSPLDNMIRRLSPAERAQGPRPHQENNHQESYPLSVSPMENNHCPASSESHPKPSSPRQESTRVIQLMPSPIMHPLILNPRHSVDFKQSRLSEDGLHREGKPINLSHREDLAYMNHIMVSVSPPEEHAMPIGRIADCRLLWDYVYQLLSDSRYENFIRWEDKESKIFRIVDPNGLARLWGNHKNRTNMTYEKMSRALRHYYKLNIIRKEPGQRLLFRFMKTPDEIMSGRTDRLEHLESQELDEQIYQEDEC

For the sequence ATAAAC, the binding signal with ERF is 1.19 fold enrichment (6-mer frequency, TF over GST control); in the test with ETV3L, 1.18 fold enrichment (6-mer frequency, TF over GST control); in the test with ETS2 it was 1.18 fold enrichment (6-mer frequency, TF over GST control); in the test with SPDEF, 1.16 fold enrichment (6-mer frequency, TF over GST control); with ETV7, 1.05 fold enrichment (6-mer frequency, TF over GST control); in the test with ELF5, 1.17 fold enrichment (6-mer frequency, TF over GST control). Further, the binding signal with ETV3 was 1.1 fold enrichment (6-mer frequency, TF over GST control); with ETV6 it was 1.19 fold enrichment (6-mer frequency, TF over GST control).

As to CTGAAG, the binding signal was 1.26 fold enrichment (6-mer frequency, TF over GST control) with ERF; 1.09 fold enrichment (6-mer frequency, TF over GST control) with ETV3L; 1.22 fold enrichment (6-mer frequency, TF over GST control) with ETS2; 1.15 fold enrichment (6-mer frequency, TF over GST control) with SPDEF; 1.07 fold enrichment (6-mer frequency, TF over GST control) with ETV7; 1.06 fold enrichment (6-mer frequency, TF over GST control) in the test with ELF5. Further, the binding signal was 1.05 fold enrichment (6-mer frequency, TF over GST control) in the test with ETV3 and 1.05 fold enrichment (6-mer frequency, TF over GST control) with ETV6.

In the case of CACCTC, the binding signal with ERF was 1.21 fold enrichment (6-mer frequency, TF over GST control); with ETV3L, 1.18 fold enrichment (6-mer frequency, TF over GST control); with ETS2 it was 1.06 fold enrichment (6-mer frequency, TF over GST control); in the test with SPDEF, 1.17 fold enrichment (6-mer frequency, TF over GST control); in the test with ETV7, 1.17 fold enrichment (6-mer frequency, TF over GST control); with ELF5 it was 1.09 fold enrichment (6-mer frequency, TF over GST control). The binding signal in the test with ETV3 was 1.15 fold enrichment (6-mer frequency, TF over GST control); with ETV6, 1.14 fold enrichment (6-mer frequency, TF over GST control).

As to TGCATC, the binding signal was 1.4 fold enrichment (6-mer frequency, TF over GST control) with ERF; 1.34 fold enrichment (6-mer frequency, TF over GST control) with ETV3L; 1.39 fold enrichment (6-mer frequency, TF over GST control) in the test with ETS2; 1.88 fold enrichment (6-mer frequency, TF over GST control) with SPDEF; 1.37 fold enrichment (6-mer frequency, TF over GST control) in the test with ETV7; 1.35 fold enrichment (6-mer frequency, TF over GST control) with ELF5. Further, the binding signal with ETV3 was 1.29 fold enrichment (6-mer frequency, TF over GST control); in the test with ETV6, 1.33 fold enrichment (6-mer frequency, TF over GST control).

CCAACA: the binding signal with ERF was 1.05 fold enrichment (6-mer frequency, TF over GST control); with ETV3L, 1.01 fold enrichment (6-mer frequency, TF over GST control); in the test with ETS2, 1.03 fold enrichment (6-mer frequency, TF over GST control); in the test with SPDEF it was 1.06 fold enrichment (6-mer frequency, TF over GST control); with ETV7, 1.05 fold enrichment (6-mer frequency, TF over GST control); in the test with ELF5, 1.01 fold enrichment (6-mer frequency, TF over GST control). In the test with ETV3, the binding signal is 1.1 fold enrichment (6-mer frequency, TF over GST control).

As for CTATGT, the binding signal with ERF was 1.08 fold enrichment (6-mer frequency, TF over GST control); with ETV3L it was 1.06 fold enrichment (6-mer frequency, TF over GST control); with ETS2, 1.16 fold enrichment (6-mer frequency, TF over GST control); in the test with SPDEF it was 1.12 fold enrichment (6-mer frequency, TF over GST control); in the test with ETV7, 1.3 fold enrichment (6-mer frequency, TF over GST control); in the test with ELF5 it was 1.1 fold enrichment (6-mer frequency, TF over GST control). Also, the binding signal with ETV3 was 1.15 fold enrichment (6-mer frequency, TF over GST control).

For the sequence ACGAAC, the binding signal is 1.05 fold enrichment (6-mer frequency, TF over GST control) with ERF; 1.07 fold enrichment (6-mer frequency, TF over GST control) in the test with ETV3L; 1.22 fold enrichment (6-mer frequency, TF over GST control) with ETS2; 1.13 fold enrichment (6-mer frequency, TF over GST control) with SPDEF; 1.21 fold enrichment (6-mer frequency, TF over GST control) with ETV7; 1.09 fold enrichment (6-mer frequency, TF over GST control) in the test with ELF5. Moreover, the binding signal was 1.04 fold enrichment (6-mer frequency, TF over GST control) with ETV3 and 1.1 fold enrichment (6-mer frequency, TF over GST control) with ETV6.

For CTCGTA, the binding signal with ERF was 1.23 fold enrichment (6-mer frequency, TF over GST control); with ETV3L, 1.43 fold enrichment (6-mer frequency, TF over GST control); with ETS2 it was 1.37 fold enrichment (6-mer frequency, TF over GST control); with SPDEF, 1.2 fold enrichment (6-mer frequency, TF over GST control); in the test with ETV7, 1.11 fold enrichment (6-mer frequency, TF over GST control); with ELF5, 1.28 fold enrichment (6-mer frequency, TF over GST control). The binding signal is 1.23 fold enrichment (6-mer frequency, TF over GST control) in the test with ETV3 and 1.2 fold enrichment (6-mer frequency, TF over GST control) in the test with ETV6.

Regarding GCCGAC, the binding signal was 1.2 fold enrichment (6-mer frequency, TF over GST control) in the test with ERF; 1.29 fold enrichment (6-mer frequency, TF over GST control) with ETV3L; 1.15 fold enrichment (6-mer frequency, TF over GST control) with ETS2; 1.12 fold enrichment (6-mer frequency, TF over GST control) in the test with SPDEF; 1.12 fold enrichment (6-mer frequency, TF over GST control) in the test with ETV7; 1.07 fold enrichment (6-mer frequency, TF over GST control) with ELF5. Moreover, the binding signal in the test with ETV3 is 1.23 fold enrichment (6-mer frequency, TF over GST control); with ETV6, 1.08 fold enrichment (6-mer frequency, TF over GST control).
